# VCAM1 TNFa inh: reduces TNF alpha induced VCAM1 expression in HUVEC | inhibition, % at 2 µM | HUVEC TNFa-induced VCAM-1 immunofluorescence, high-content imaging | 95,000 tested, 0.48% active;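 active = inhibition above the batch mean plus 3 SD, with images confirmed as a hit by eye, cut at about 37% in these data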
# PLAP activator: activates human placental alkaline phosphatase. activation fold at 20 µM. purified PLAP enzyme, luminescent substrate read-out; stronger effect = higher value. P05187. 96,000 tested, 1.2% active; in the data active = activation fold above about 2
# Target sequence (P05187 whole entry, looked up): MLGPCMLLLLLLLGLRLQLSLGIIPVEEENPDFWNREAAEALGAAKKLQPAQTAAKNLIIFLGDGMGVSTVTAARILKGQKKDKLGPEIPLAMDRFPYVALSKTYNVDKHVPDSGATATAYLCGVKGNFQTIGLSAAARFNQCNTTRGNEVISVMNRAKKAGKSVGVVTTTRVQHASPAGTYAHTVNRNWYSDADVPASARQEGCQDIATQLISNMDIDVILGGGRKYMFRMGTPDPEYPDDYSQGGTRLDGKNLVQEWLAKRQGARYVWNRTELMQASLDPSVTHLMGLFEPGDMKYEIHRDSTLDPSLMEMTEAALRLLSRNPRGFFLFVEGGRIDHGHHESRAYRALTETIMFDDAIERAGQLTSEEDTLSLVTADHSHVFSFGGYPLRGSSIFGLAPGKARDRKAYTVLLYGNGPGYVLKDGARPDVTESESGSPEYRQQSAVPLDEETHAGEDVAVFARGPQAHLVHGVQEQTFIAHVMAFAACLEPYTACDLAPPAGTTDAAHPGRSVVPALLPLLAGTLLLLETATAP
# TNFa cytotox: HUVEC cytotoxicity counter-screen, TNF alpha stimulated | cell count reduction, % at 2 µM | HUVEC TNFalpha-stimulated, Hoechst cell count, imaging | 93,000 tested, 0.17% active;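 active = cell count reduction exceeding the screen mean by over 5 SD, scaled to untreated wells per plate, cut at about 78% in these data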;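 also: cells counted after 24 h of TNF alpha exposure following the 1 h pretreatment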
# cytoskel mod: cytoskeleton assembly modification | HUVEC TNFa F-actin phalloidin imaging, high content | inhibition, % at 2 µM | 91,000 tested, 0.18% active | AID 836;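 active = inhibition above the batch mean plus 3 SD and confirmed as a hit by visual image inspection, cut at about 30% in these data, passing the limit was not always enough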
# E-sel TNF inh: blocks E-selectin expression induced by TNF alpha | HUVEC TNFa-induced E-selectin immunofluorescence, high content | inhibition, % at 2 µM | 120,000 tested, 0.71% active;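 active = inhibition above the batch mean plus 3 SD, and confirmed as a hit on visual image review, cut at about 43% in these data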
# Hits are given with their value; n = inactive; x = no result shown. This is a sample that favours compounds with a hit; in the whole collection about 2% have one here.
SMILES,VCAM1 TNFa inh,PLAP activator,TNFa cytotox,cytoskel mod,E-sel TNF inh
CCOC(=O)Cc1[nH]nc2c1C(C1C=CCCC1)C(C#N)=C(N)O2 (centres undefined),n,2.1,n,n,n
O=C(NCC1CCCO1)c1ccc(C(=O)NCC2CCCO2)cc1 (centres undefined),x,n,x,x,n
O=C(Cn1cnc2c(nnn2Cc2ccc(F)cc2)c1=O)NCc1ccco1,n,x,n,n,n
CCCOc1cccc(-c2cc(C(=O)NNC(=S)NCC)c3ccccc3n2)c1,n,2.2,n,n,n
Cc1ccc(NC(=O)C2CCCN(S(=O)(=O)c3c(C)noc3C)C2)nc1 (centres undefined),n,n,n,n,65
CCOC(=O)c1c(C)n(C)c2ccc(OC)c(NC(=O)CN3CCN(Cc4ccccc4)CC3)c12,n,n,n,n,n
COc1ccc(N2CCN(CC(=O)Nc3nc4c(s3)CC(C)CC4)CC2)cc1 (centres undefined),n,2.9,n,n,x
CCCCNC(=O)CCC(=O)Nc1ncc(-c2ccc(C)cc2)n1C,n,2,n,n,n
CC1CCCCN1CC(=O)Nc1ccccc1Sc1ccccc1 (centres undefined),x,x,x,x,n
COc1ccc(-c2[nH]ncc2Oc2ccccc2OC)c(O)c1,n,2.5,n,n,n
COc1ccc2[nH]c(=O)c(CN(Cc3ccc4c(c3)OCO4)C(C)=O)cc2c1,n,n,n,36,n
Cc1cc(C)nc(Nc2n[nH]c(-c3ccc(N)cc3)n2)n1,n,2.4,n,n,x
CCOc1ccccc1N(C(=O)CNC(=O)c1ccco1)C(C(=O)NC(C)(C)C)c1ccncc1 (centres undefined),n,n,n,n,x
C=CCn1c(Cc2c[nH]c3ccccc23)n[nH]c1=S,n,n,n,n,n
Cc1ccc2nc(C(O)C(O)c3nc4ccc(C)cc4[nH]3)[nH]c2c1 (centres undefined),n,2.1,n,n,n
Cc1ccc(-n2c(-c3ccccc3)c[n+]3c2CCc2ccccc2-3)c(C)c1,x,x,x,x,n
CCc1ccc2nc(NC(=O)c3ccc4c(=O)[nH]c(CN5CCOCC5)nc4c3)sc2c1,n,2.3,n,n,n
CCC1(CC)Cc2ccccc2C(Nc2c(C)n(C)n(-c3ccccc3)c2=O)=N1,n,2,n,n,n
c1coc(-c2nnc3sc(C4CCCCC4)nn23)c1,x,n,x,x,n
CCOC(=O)c1ccc(N2C(=O)c3n[nH]c(C)c3C2c2ccc(OC)cc2)cc1 (centres undefined),n,2.6,n,n,x
O=C(N/N=C/C(Br)=C/c1ccccc1)c1n[nH]c2c1CCC2,90.8,n,n,n,x
Cc1ccc(S(=O)(=O)N(CCC(=O)O)Cc2ccc(Cl)cc2)cc1,n,n,n,x,n
O=C(Nc1ccc2nc(-c3ccc4nc[nH]c4c3)[nH]c2c1)c1cccs1,n,2.1,n,n,n
CCCCN(CC)CCNC(=O)C1c2cc(OC)c(OC)cc2C(=O)N2CCc3ccccc3C12 (centres undefined),n,2,n,n,n
CC(=O)c1sc(N/N=C2\CC3CCC2(C)C3(C)C)nc1C (centres undefined),x,x,x,x,n
SMILES,VCAM1 TNFa inh,PLAP activator,TNFa cytotox,cytoskel mod,E-sel TNF inh
COc1ccc(/C=N/NC(=O)Nc2nonc2N)cc1,n,x,x,n,n
CCOC(=O)c1ccc(CNC(=O)CCC(=O)O)cc1,n,n,n,34.0,n
COCCNC(=O)c1cc2nc3c(c(C(F)(F)F)n2n1)CCc1ccccc1-3,x,x,x,x,n
CCC(C(=O)NCc1ccccc1OC)n1nc(C)n2c(cc3occc32)c1=O (centres undefined),n,n,n,n,n
O=c1[nH]c2cccnc2n1Cc1ccccc1,n,n,n,35,n
CSc1nc(-c2ccco2)nn1S(C)(=O)=O,n,n,n,n,n
CCOC(=O)c1c(NC(=O)CSc2nnc(-c3ccccc3)n2CC)sc(C(C)=O)c1C,n,n,n,n,100
C1CCC(c2nn3c(-c4n[nH]c5c4CCC5)nnc3s2)CC1,n,2.3,n,n,n
CCC(C)c1ccc(NC(=O)C/C(C)=N/NC(=O)c2cnccn2)cc1 (centres undefined),x,x,x,x,n
Cc1nc2ccc(NC(=O)c3cc(S(=O)(=O)N4CCOCC4)ccc3C)cc2s1,n,n,n,n,91.9
CCOC(=O)c1c(NC(=O)CSc2nnc(-c3cccc(C)c3)n2CC)sc(C(C)=O)c1C,n,n,n,n,n
COc1ccc(N2CCN(C(=O)c3c(C)nn(-c4ccccc4)c3C)CC2)cc1,x,x,x,x,n
O=C(CCS(=O)(=O)c1ccccc1)Nc1nc2c(s1)COc1ccccc1-2,n,n,n,46,x
Cc1cc(C)c(C)c(S(=O)(=O)NCC(=O)N2CCCC2)c1C,n,n,n,n,n
Cc1ccc2nc3cc([N+](=O)[O-])cc([N+](=O)[O-])c3cc2c1,x,x,x,x,99.3
CC1CC(=O)C=C(O)C1C(=O)OC(C)(C)C (centres undefined),n,n,n,n,n
[O-][n+]1c2c(nc3c1-c1ccccc1C3O)CCCC2 (centres undefined),x,x,x,x,n
Cc1ccc(C(=O)C(C)OC(=O)C2CC(=O)N(C3CCCCC3)C2)cc1 (centres undefined),n,n,n,n,x
CC(/C=N/NC(=O)c1cc(-c2cccs2)[nH]n1)=C\c1ccccc1,x,x,x,x,n
C=CCNC(=S)NNC(=O)C(CCC(C)C)CC(C)(C)O (centres undefined),n,2.7,n,n,n
CCCCOCP(=O)(CCCC)COCCCC,n,n,x,n,n
COc1cc(CNCc2ccco2)ccc1OCc1ccccc1,n,n,n,46.1,57.1
Nc1nc(Sc2ccc(C(F)(F)F)cc2[N+](=O)[O-])n[nH]1,n,2,n,n,n
O=C(OCC(=O)N1CCCC1)c1ccc(S(=O)(=O)Nc2ccccc2)cc1,x,x,x,x,n
COc1ccc(N2C(=O)CC(Nc3ccc(C)cc3)C2=O)cc1 (centres undefined),n,n,n,n,n
SMILES,VCAM1 TNFa inh,PLAP activator,TNFa cytotox,cytoskel mod,E-sel TNF inh
CCOC(=O)CSc1nc(N)cc(=O)[nH]1,n,n,n,n,77
CCOC(=O)N1CCC(N2CCCC(C(=O)c3ccc4cc(OC)ccc4c3)C2)CC1 (centres undefined),x,x,x,x,n
CCN(CC)C(=O)N1c2ccccc2C=Cc2ccccc21,n,n,n,n,n
CC(=O)N1CCc2cc(S(=O)(=O)NC(CC(C)C)C(=O)N3CCn4c3nc3ccccc34)ccc21 (centres undefined),n,n,n,n,n
C=C(C)COc1ccc(-c2[nH]ncc2Oc2ccccc2OCC)c(O)c1,n,n,n,n,x
COc1cccc(/C=N/NC(=O)c2c(-c3ccccc3)noc2C)c1O,n,2.2,n,n,n
CCOC(=O)CSc1nnc(CNC(=O)c2cc(OCC)c(OCC)c(OCC)c2)n1C,n,n,n,n,n
NC(=S)N/N=C/c1ccc(-c2cc(Cl)ccc2Cl)o1,54,n,n,n,n
Cc1ccc(/C([O-])=C(/C(=S)NCc2ccccc2)[n+]2cccc(CO)c2)cc1[N+](=O)[O-],x,x,x,x,73
O=C(Nc1nc(-c2ccncc2)cs1)c1ccc(S(=O)(=O)N2CCOCC2)cc1,n,n,n,n,63
